{
  "source": "PubChem BioAssay (Tox21)",
  "note": "Inconclusive results are not listed. Calls of active or inactive are those of the source. Calls follow the shape of the full dose curve. % is scaled to controls: 0 for no effect and ±100 for the full control effect; potency is read from the fitted curve at half-maximal effect.",
  "data": [
    {"biological_target": "Progesterone receptor (Homo sapiens) (UniProt P06401)", "sequence (P06401 whole entry, looked up)": "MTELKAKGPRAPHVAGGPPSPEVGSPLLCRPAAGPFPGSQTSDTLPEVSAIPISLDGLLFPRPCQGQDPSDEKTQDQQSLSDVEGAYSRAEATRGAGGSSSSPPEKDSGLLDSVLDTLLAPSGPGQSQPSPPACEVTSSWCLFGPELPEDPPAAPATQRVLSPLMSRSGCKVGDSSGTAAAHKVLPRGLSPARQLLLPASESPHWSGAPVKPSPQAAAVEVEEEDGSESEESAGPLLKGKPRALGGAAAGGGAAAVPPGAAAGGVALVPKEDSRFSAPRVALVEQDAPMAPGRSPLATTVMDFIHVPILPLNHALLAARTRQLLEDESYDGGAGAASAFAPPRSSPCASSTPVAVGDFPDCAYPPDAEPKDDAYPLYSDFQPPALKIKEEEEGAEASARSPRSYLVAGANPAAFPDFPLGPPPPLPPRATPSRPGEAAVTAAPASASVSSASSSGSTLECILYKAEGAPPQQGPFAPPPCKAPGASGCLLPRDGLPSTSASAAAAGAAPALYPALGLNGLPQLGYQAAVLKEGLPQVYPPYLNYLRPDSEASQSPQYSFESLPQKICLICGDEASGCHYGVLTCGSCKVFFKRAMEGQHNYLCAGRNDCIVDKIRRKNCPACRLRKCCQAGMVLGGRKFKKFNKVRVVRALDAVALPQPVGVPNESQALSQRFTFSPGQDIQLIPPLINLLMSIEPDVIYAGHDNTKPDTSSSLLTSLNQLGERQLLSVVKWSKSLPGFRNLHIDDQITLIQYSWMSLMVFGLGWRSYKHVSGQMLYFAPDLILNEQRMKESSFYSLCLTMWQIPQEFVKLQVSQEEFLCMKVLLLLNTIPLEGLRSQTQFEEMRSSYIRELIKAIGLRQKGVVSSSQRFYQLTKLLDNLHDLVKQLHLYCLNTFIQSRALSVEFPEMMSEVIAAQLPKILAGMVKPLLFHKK", "experiment": "qHTS assay to identify small molecule agonists of the progesterone receptor (PR) signaling pathway (AID 1346784); also: nearly all actives have a fitted effect of over 30% in size", "details": "PR-UAS-bla HEK293T, beta-lactamase FRET ratio, 16 h; series mostly up to 92.4 µM; activation: at the top concentration", "in_short": "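Cells (PR-UAS-bla HEK 293T, GripTite) were plated in assay medium containing 2% charcoal-stripped FBS and incubated 6 hr. Test compounds in DMSO were added for 16 hr at 37C. FRET substrate was then loaded for 2 hr at room temperature before fluorescence reading.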", "values": [
      {"compound": "Cc1ccccc1N=C(N)N=C(N)N", "activation": "-0.713% (inactive)"},
      {"compound": "FB(F)F", "activation": "0.331% (inactive)"},
      {"compound": "CCCC(=O)O[C@]1(C(=O)CC)CC[C@H]2[C@@H]3CCC4=CC(=O)CC[C@]4(C)[C@H]3[C@@H](O)C[C@@]21C", "Potency": "0.0075 µM (active)"},
      {"compound": "CCO[Si](OCC)(OCC)c1ccccc1", "activation": "-0.362% (inactive)"},
      {"compound": "Cc1cccc(C)c1NC(=O)CC12CCCN1CCC2", "activation": "-0.0074% [at 42.5 µM] (inactive)"},
      {"compound": "O=S(=O)(O)c1cc(O)c(O)c(S(=O)(=O)O)c1", "activation": "-2.87% (inactive)"},
      {"compound": "CC(C)C1CCC(O)CC1", "note": "(stereo not drawn)", "activation": "-0.492% (inactive)"},
      {"compound": "CC1=NN(c2cc(S(=O)(=O)O)ccc2Cl)C(=O)C1N=Nc1ccccc1", "note": "(stereo not drawn)", "activation": "-0.115% (inactive)"},
      {"compound": "CC12CCC(C(=O)C1=O)C2(C)C", "note": "(stereo not drawn)", "activation": "0.848% (inactive)"},
      {"compound": "C=CN1CCCCCC1=O", "activation": "0.898% (inactive)"},
      {"compound": "CCCCCCCCCCCCCCCCCCO", "activation": "-0.593% [at 42.5 µM] (inactive)"},
      {"compound": "CC(C)C(=O)OC(=O)C(C)C", "activation": "-1.58% (inactive)"},
      {"compound": "[O-][n+]1cccc(CO)c1", "activation": "1.45% [at 42.5 µM] (inactive)"},
      {"compound": "CCCCCC(=O)OCCc1ccccc1", "activation": "-0.215% (inactive)"},
      {"compound": "CC(=O)NC(=O)c1ccccc1O", "activation": "0.628% [at 42.5 µM] (inactive)"},
      {"compound": "COc1cc(C(=O)OC(COCCC(C)C)CN2CCOCC2)cc(OC)c1OC", "note": "(stereo not drawn)", "activation": "-1.09% [at 42.5 µM] (inactive)"},
      {"compound": "CO[Si](C)(OC)c1ccccc1", "activation": "2.86% (inactive)"},
      {"compound": "C=COC(=O)C(C)(CC)CCC(C)C", "note": "(stereo not drawn)", "activation": "-0.291% (inactive)"},
      {"compound": "C=C[Si](OC(C)=O)(OC(C)=O)OC(C)=O", "activation": "0.513% (inactive)"},
      {"compound": "COc1c(N2CCNC(C)C2)c(F)cc2c(=O)c(C(=O)O)cn(C3CC3)c12", "note": "(stereo not drawn)", "activation": "1.22% [at 42.5 µM] (inactive)"},
      {"compound": "CC1(C)OC[C@@H](COC(=O)CCc2ccc(OC[C@@H](O)CNCCNC(=O)N3CCOCC3)cc2)O1", "activation": "-0.13% [at 42.5 µM] (inactive)"},
      {"compound": "C=CC(C)(CCC=C(C)C)OC(=O)CC", "note": "(stereo not drawn)", "activation": "0.0837% (inactive)"},
      {"compound": "c1ccc(Cc2ccccc2)cc1", "activation": "-1.1% (inactive)"},
      {"compound": "CC(C)(C#N)Nc1nc(Cl)nc(NC2CC2)n1", "activation": "-5.53% (inactive)"},
      {"compound": "C=C(C)C(=O)OCC1CCCO1", "note": "(stereo not drawn)", "activation": "-0.622% (inactive)"},
      {"compound": "CC(=O)Nc1ccc(OCC(O)CNC(C)C)cc1", "note": "(stereo not drawn)", "activation": "-0.0779% [at 42.5 µM] (inactive)"},
      {"compound": "CN(C)[C@@H]1C(=O)C(C(=O)NCN2CCCC2)=C(O)[C@@]2(O)C(=O)C3=C(O)c4c(O)cccc4[C@@](C)(O)C3C[C@@H]12", "note": "(stereo partly drawn)", "activation": "4.24% [at 42.5 µM] (inactive)"},
      {"compound": "COc1cc(C(=O)NCc2ccc(OCCN(C)C)cc2)cc(OC)c1OC", "activation": "5.3% [at 42.5 µM] (inactive)"},
      {"compound": "CCCC(C)C(=O)OCC", "note": "(stereo not drawn)", "activation": "-2.35% (inactive)"},
      {"compound": "CCCCOC(=O)CCC(C)=O", "activation": "1.21% (inactive)"},
      {"compound": "CC(C#N)(CCC(=O)O)N=NC(C)(C#N)CCC(=O)O", "note": "(stereo not drawn)", "activation": "0.438% (inactive)"},
      {"compound": "O=S(=O)(O)c1cccc2ccccc12", "activation": "0.352% (inactive)"},
      {"compound": "CN(C)C(=O)Oc1cccc([N+](C)(C)C)c1", "activation": "-0.694% [at 42.5 µM] (inactive)"},
      {"compound": "CC(=O)N[C@H]1[C@H]([C@H](O)[C@H](O)CO)OC(C(=O)O)=C[C@@H]1N=C(N)N", "activation": "3.95% [at 42.5 µM] (inactive)"},
      {"compound": "CCN[C@@H]1C[C@H](N)[C@@H](OC2OC(CN)=CCC2N)[C@H](O)[C@H]1O[C@H]1OC[C@](C)(O)[C@H](NC)[C@H]1O", "note": "(stereo partly drawn)", "activation": "0.0091% [at 0.349 µM] (inactive)"},
      {"compound": "C=CC(=O)OCCCl", "activation": "-1.58% (inactive)"},
      {"compound": "CCCc1nn(C)c2c(=O)[nH]c(-c3cc(S(=O)(=O)N4CCN(C)CC4)ccc3OCC)nc12", "Potency": "13.3 µM (active)"},
      {"compound": "C[N+]12CCC(CC1)C(OC(=O)C(O)(c1ccccc1)c1ccccc1)C2", "note": "(stereo not drawn)", "activation": "-0.339% [at 42.5 µM] (inactive)"}
    ]}
  ]
}
